Consider 56 compounds from PubChem BioAssay AID463082 (The Scripps Research Institute Molecular Screening Center, 2010).

Among all 330,000 compounds or so, about 4,900 (1.5%) were called active. This is one part of a sample in which actives are shown more often than they occur.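 How the source made its calls: active means inhibition above the mean inhibition across the screen plus 3 SD (cut at about 25% in these data); inactive means the rest.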

For the assay, the target named is Platelet-activating factor acetylhydrolase (Homo sapiens) (UniProt Q13093). Kind of assay: inhibition of plasma PAF acetylhydrolase – biochemical, fluorescence polarization, human, primary screen (AID 463082).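 Further: inhibitors block binding of the rhodamine activity-based probe so polarization drops; 0% = enzyme with DMSO and 100% = wells lacking pPAFAH.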 The conditions noted are these: recombinant pPAFAH, FP-rhodamine probe fluorescence polarization; at 3.39 µM; active compounds read high.
Chain of Platelet-activating factor acetylhydrolase (Homo sapiens) (Q13093 whole entry, looked up): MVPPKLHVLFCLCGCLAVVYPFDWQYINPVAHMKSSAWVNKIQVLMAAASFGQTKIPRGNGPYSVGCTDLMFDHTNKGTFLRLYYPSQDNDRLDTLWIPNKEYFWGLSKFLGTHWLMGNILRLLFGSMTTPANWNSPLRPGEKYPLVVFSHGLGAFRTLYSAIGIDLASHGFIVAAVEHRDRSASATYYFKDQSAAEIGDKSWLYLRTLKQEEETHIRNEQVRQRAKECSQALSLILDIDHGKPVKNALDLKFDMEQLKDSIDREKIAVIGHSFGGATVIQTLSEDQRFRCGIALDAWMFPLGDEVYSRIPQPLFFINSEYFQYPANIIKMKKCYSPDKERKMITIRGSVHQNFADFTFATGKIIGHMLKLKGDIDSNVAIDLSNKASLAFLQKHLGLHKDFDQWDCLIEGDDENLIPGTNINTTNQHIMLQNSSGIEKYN
Take `CN(C)C(=O)CCc1ccc2c3c([nH]c2c1)[C@]1(C)[C@@H](C(=O)N2CCCCC2)C[C@H](CC(=O)NCCC2=CCCCC2)C(=O)N1CC3`: the inhibition (in general, the change of the read-out against control, counted positive when it falls) is 9.04% (inactive).

As for `COc1cc(C2CC(=O)N3CN(Cc4ccccc4)CSC3=C2C#N)ccc1OCc1ccccc1` (stereo unspecified), the inhibition is 35.3% (active).

As for `Cc1nn(C)cc1C(=O)c1ccccc1`, the inhibition was -11.2% (inactive).

`O=C(COC(=O)c1c(Cl)cccc1Cl)Nc1cccc(S(=O)(=O)NC2=NCCCCC2)c1`: the inhibition is 0.66% (inactive).

Take `Cc1onc(C(=O)NN)c1-c1csc(COc2ccccc2)n1`: the inhibition was -3.91% (inactive).

`CCC(=O)Nc1nnc(S(=O)(=O)N(CC(C)C)c2ccccc2)s1`: the inhibition was 3.99% (inactive).

For the compound `CC(C)c1ccc(Nc2nnc(SCC(=O)c3nnc(-c4ccccc4)o3)s2)cc1`, the inhibition was 30.8% (active).

As for `O=C(NCc1cccnc1)c1cn(-c2ccccc2)nc1-c1cccs1`, the inhibition was -4.38% (inactive).

Consider `Cc1ccc2c(c1)nnc1nnc(SCC(=O)O)n12`, for which the inhibition is 2.74% (inactive).

Turning to `COc1ccc(C)cc1NC(=O)CSc1nnc(CC(=O)Nc2ccccc2F)n1C`, the inhibition was 4.03% (inactive).

`CCN1CCN(C(=O)C2CCN(S(=O)(=O)c3cc(Cl)ccc3Cl)CC2)CC1`: the inhibition is 3.87% (inactive).

Consider `O=C(NCCCN1CCCC1=O)c1cccc(S(=O)(=O)NCc2ccccc2)c1`, for which the inhibition is 5.61% (inactive).

As for `COc1ccc(NS(=O)(=O)c2ccc(O)c(C(=O)OCC(=O)NC3CCCCC3)c2)cc1`, the inhibition is 26.9% (active).

`O=C(NCc1ccc(F)cc1)C1CCC(CNc2c(N3CCOCC3)c(=O)c2=O)CC1` (stereo unspecified): the inhibition is 1.22% (inactive).

For `CCCCc1nc(NCCN)c(C#N)c2c1CSC(C)(C)C2`, the inhibition is 4.91% (inactive).

For the compound `CC/C(=N\NC(=O)c1ccccc1Cl)c1ccc(Br)s1`, the inhibition was 2.32% (inactive).

With `COc1cccc(/C=N/Nc2ccc(Cl)nn2)c1`, the inhibition was -0.67% (inactive).

As to `C=CCOc1ccc(/C=C/C(=O)OCC(=O)NC2CCCCCC2)cc1`, the inhibition is 12% (inactive).

Turning to `CC(C)c1nc(CNC(=O)CC2C(=O)NCCN2Cc2cccc(F)c2F)cs1` (stereo unspecified), the inhibition is 3.46% (inactive).

With `CN(C)C(=O)c1nc2ccc(Cl)cn2c1CNCc1cccc(OC(F)(F)F)c1`, the inhibition was 27.7% (active).

Turning to `CC1(N2CCOCC2)CC2(O)C(=[N+]1[O-])CCc1nonc12` (stereo unspecified), the inhibition is 11.9% (inactive).

For the compound `CC(Cc1cccs1)N(Cc1ccc(Cl)cc1)C(=O)c1ccncc1` (stereo unspecified), the inhibition is 6.35% (inactive).

Turning to `CCN(CC)S(=O)(=O)c1ccc(N2CCOCC2)c(NC(=O)C(C)Oc2ccc(F)cc2)c1` (stereo unspecified), the inhibition was 10.3% (inactive).

For `CCN(CC)S(=O)(=O)c1ccc(N2CCN(C)CC2)c(NC(=O)Nc2ccccc2F)c1`, the inhibition was 33.1% (active).

Consider `CC(=O)Nc1cccc(/C(C)=N/NC(=O)c2c(-c3ccccc3Cl)noc2C)c1`, for which the inhibition is 5.03% (inactive).

Regarding `Cc1ccc(/C=C2\SC(=S)N(CCC(=O)Nc3ccc(O)cc3)C2=O)cc1`, the inhibition is 4.61% (inactive).

`COc1cc(CCC(=O)Nc2ccncc2Cl)cc(OC)c1OC`: the inhibition was 3.7% (inactive).

Regarding `Cc1cc(=O)[nH]c(SCc2cccc(F)c2)n1`, the inhibition was -3.14% (inactive).

With `COCCn1c(=O)[nH]c(=O)c2cc(C(=O)c3cc(OC)ccc3O)cnc21`, the inhibition is -1.8% (inactive).

For the compound `CCOc1ccc(NS(=O)(=O)c2ccc(C(=O)NC3CCN(Cc4ccccc4)CC3)cc2)cc1`, the inhibition is 24.1% (inactive).

Consider `Cc1cc(-c2csc(N)n2)c(C)n1Cc1ccccc1`, for which the inhibition is 12.4% (inactive).

With `O=C(OCC1OC(Oc2ccc(O)cc2)C(O)C(O)C1O)c1ccccc1` (stereo unspecified), the inhibition is 3.51% (inactive).

For `O=C(COC(=O)Cc1ccc(Br)cc1)Nc1c(F)c(F)c(F)c(F)c1F`, the inhibition was 32.9% (active).

Turning to `COc1ccc(C(=O)/C=C/c2ccc(OC3CSC3)cc2)cc1`, the inhibition was 1.34% (inactive).

`CC1=C/C(=N\OS(=O)(=O)c2ccccc2)C=CC1=O`: the inhibition was 0.71% (inactive).

As to `O=C(NCc1ccc(F)cc1)C(c1ccccc1)N(C(=O)c1csnn1)C1CC1` (stereo unspecified), the inhibition is -2.59% (inactive).

With `Cc1cccc(C)c1Nc1nnc(SCC(=O)Nc2sccc2C#N)s1`, the inhibition is 27.6% (active).

As for `C=C(C)CNC(=O)c1ccc(OC2CCN(C(=O)COC)CC2)cc1`, the inhibition is -1.41% (inactive).

Consider `NCCN1CCN2C(=O)CN(C(=O)c3ccccc3)CC12` (stereo unspecified), for which the inhibition was 0.84% (inactive).

In the case of `COc1ccc(OC)c(-n2c(-c3ccn[nH]3)n[nH]c2=S)c1`, the inhibition is -4.65% (inactive).

Take `CCN(CCCNC(=O)CCn1c(=O)[nH]c2ccsc2c1=O)c1ccccc1`: the inhibition was 4.5% (inactive).

Take `NS(=O)(=O)c1ccccc1NC(=O)c1c(O)c2ccccc2[nH]c1=O`: the inhibition is -4.47% (inactive).

On to `CCCC(C)C(=O)NCc1ccncc1` (stereo unspecified), for which the inhibition is -2.95% (inactive).

As to `Cc1ccc(-n2nc3ccc(NC(=O)/C=C/c4ccco4)cc3n2)cc1C`, the inhibition is -3.71% (inactive).

For `CCCCNC(=O)C1CCC(=O)N1CCc1ccccc1` (stereo unspecified), the inhibition was 3.82% (inactive).

As for `Cc1ccc(NS(=O)(=O)c2ccc(N/N=C/c3ccccc3OCC(=O)O)c([N+](=O)[O-])c2)c(C)c1`, the inhibition is 88.4% (active).

Regarding `CCCCOc1ccc(NC(=O)[C@@H]2CCCN2C(=O)C2CCN(S(=O)(=O)c3ccc(C)cc3)CC2)cc1`, the inhibition is 11.9% (inactive).

As for `CC(C)(C)C(=O)OCc1nc(-c2ccc(O)c(O)c2)cs1`, the inhibition was 27.5% (active).

With `Cc1cc(=O)[nH]c(SCc2ccc(Cl)cc2)n1`, the inhibition is -2.26% (inactive).

On to `CC(NS(=O)(=O)c1ccc(OCC(=O)N2CCCC2)cc1)c1ccccc1` (stereo unspecified), for which the inhibition is 14.5% (inactive).

In the case of `CC(=O)Nc1ccc(S(=O)(=O)Nc2ccc(N3CCOCC3)c(F)c2)cc1`, the inhibition is 5.29% (inactive).

With `CCCn1nc(C(=O)OCc2nc(N)nc(Nc3ccccc3C)n2)c2ccccc2c1=O`, the inhibition is -2.36% (inactive).

For `CCC(C)N(C(=O)Cn1nc(C)c([N+](=O)[O-])c1C)C1CCS(=O)(=O)C1` (stereo unspecified), the inhibition was -1.29% (inactive).

Take `CSc1ccc(S(=O)(=O)Nc2cccc(F)c2)cc1`: the inhibition was 32.8% (active).

Take `Cc1ccc(C)c(NC(=O)CCC(=O)N/N=C2/CC(=O)CC(C)(C)C2)c1`: the inhibition is 34.2% (active).

Consider `O=C(COC(=O)Cc1ccc(Br)cc1)Nc1ccc(N2CCOCC2)cc1`, for which the inhibition is 6.93% (inactive).
